Measurements reported in PubChem BioAssay (EPA / NIEHS).
Calls of active or inactive are those of the source. How the source made its calls: active means hit-call score of the fitted dose curve at least 0.9, where 1 is the maximum; inactive means score below 0.9.

How the values were obtained:
[1] = target: Bile acid receptor (Homo sapiens) (UniProt Q96RI1); test: ATG_IR1_CIS: Attagene CIS-FACTORIAL HepG2 Assay for human Nuclear Receptor Subfamily 1 Group H Member 4 (NR1H4), IR1 submotif (AID 2282946); settings: IR1 reporter transcription, actives raise or lower the signal
Method in brief: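 Readout: reporter transcript levels by RT-PCR with fluorescent capillary electrophoresis, from HepG2 cells transiently transfected with multiplexed cis-regulated reporters and dosed 24 h. Gain- or loss-of-signal fitted versus DMSO negative control.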

[2] = ATG_GRE_CIS: Attagene CIS-FACTORIAL HepG2 Assay for human Glucocorticoid Response Elements (GRE) (AID 2282947); settings: HepG2 GRE cis-reporter, Attagene multiplex mRNA; actives raise or lower the signal
Method in brief: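 HepG2, transient cis-reporter transfection, 24 h. Reporter mRNA: RT-PCR then CE, fluorescence. Fit both directions vs DMSO.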

[3] = ATG_ISRE_CIS: Attagene CIS-FACTORIAL HepG2 Assay for human Interferon Regulatory Factor 1 (IRF1) binding to an Interferon-Stimulated Response Element (ISRE) (AID 2282948); settings: HepG2 ISRE cis-reporter (Attagene), mRNA transcription readout; actives raise or lower the signal
Method in brief: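 Signal reflects induction or loss of ISRE-linked reporter mRNA in transiently transfected HepG2 cells after a 24 h treatment, detected by fluorescent RT-PCR fragments on capillary electrophoresis and normalised to DMSO.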

[4] = ATG_M_32_CIS: Attagene CIS-FACTORIAL HepG2 Assay for M32 Transcription Factor (Internal Marker) (AID 2282949); settings: HepG2 Attagene cis-factorial M32 reporter, mRNA; actives raise or lower the signal;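 further: background control marker of the multiplexed CIS panel rather than a real target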
Method in brief: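 Using DMSO as baseline, bidirectional curve fits were applied to reporter mRNA signals. These came from transiently transfected HepG2 cells exposed for 24 h, with RNA analysed by RT-PCR, FAM primer extension, HpaI digestion and CE.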

[5] = ATG_M_06_CIS: Attagene CIS-FACTORIAL HepG2 Assay for M06 Transcription Factor (Internal Marker) (AID 2282950); settings: HepG2 Attagene CIS-FACTORIAL M06 internal marker reporter; actives raise or lower the signal
Method in brief: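 Steps: transfect HepG2 with multiplexed cis-element reporter constructs; dose chemical 24 h; extract RNA with DNase treatment; reverse-transcribe, PCR-amplify, 6-FAM label, HpaI digest; separate fragments by capillary electrophoresis. Activity fitted both directions versus DMSO.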

[6] = target: Hypoxia-inducible factor 1-alpha (Homo sapiens) (UniProt Q16665); test: ATG_HIF1a_CIS: Attagene CIS-FACTORIAL HepG2 Assay for human Hypoxia Inducible Factor 1 (HIF1A) (AID 2282951); settings: HepG2 Attagene cis-factorial HIF1a reporter transcription; actives raise or lower the signal
Method in brief: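 RT-PCR/capillary electrophoresis fluorescence readout of reporter transcripts from endogenous-TF-driven cis elements in transfected HepG2 cells, 24 h exposure; activity fitted in both directions against DMSO controls.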

[7] = target: Hepatocyte nuclear factor 6 (Homo sapiens) (UniProt Q9UBC0); test: ATG_HNF6_CIS: Attagene CIS-FACTORIAL HepG2 Assay for human Hepatocyte Nuclear Factor 6 (HNF6) (AID 2282952); settings: HepG2 Attagene cis-factorial HNF6 reporter transcription; actives raise or lower the signal
Method in brief: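 Using cis-element reporters in HepG2 liver cells, the assay tracks endogenous factor-driven transcription 24 h post-dosing. Signal comes from 6-FAM-labelled, HpaI-digested RT-PCR fragments, with gain or loss scored against DMSO.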

[8] = target: Heat shock factor protein 1 (Homo sapiens) (UniProt Q00613); test: ATG_HSE_CIS: Attagene CIS-FACTORIAL HepG2 Assay for human Heat Shock Transcription Factor 1 (HSE) (AID 2282953); settings: HepG2 HSE cis-reporter, Attagene RNA transcription; actives raise or lower the signal
Method in brief: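 Cells were transfected with cis-element-driven reporter constructs, dosed for 24 h, then total RNA was reverse-transcribed and reporter cDNA amplified, FAM-labelled and digested with HpaI. Fragments were resolved by capillary electrophoresis; gain or loss was fitted against DMSO.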

[9] = ATG_MRE_CIS: Attagene CIS-FACTORIAL HepG2 Assay for human Metal Responsive Element (MRE) (AID 2282954); settings: HepG2 MRE cis-reporter transcription, Attagene multiplex; actives raise or lower the signal
Method in brief: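 Readout: capillary electrophoresis of 6-FAM-labelled, HpaI-digested RT-PCR reporter products. System: HepG2 cells carrying transient multiplexed cis reporters, dosed 24 h. Analysis: bidirectional fit, DMSO baseline.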

[10] = ATG_PBREM_CIS: Attagene CIS-FACTORIAL HepG2 Assay for human Phenobarbital-responsive Enhancer Module (PBREM) (AID 2282955); settings: HepG2 PBREM cis-reporter, Attagene multiplexed transcription; actives raise or lower the signal
Method in brief: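 Reporter mRNA read by RT-PCR, 6-FAM primer extension, HpaI digestion and capillary electrophoresis. Transfected HepG2 cells, 24 h compound exposure. Gain or loss of signal fitted bidirectionally relative to DMSO baseline.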

[11] = target: Paired box protein Pax-6 (Homo sapiens) (UniProt P26367); test: ATG_Pax6_CIS: Attagene CIS-FACTORIAL HepG2 Assay for human Paired Box 6 (PAX6) (AID 2282956); settings: HepG2 CIS-FACTORIAL PAX6 reporter transcription, RNA readout; actives raise or lower the signal
Method in brief: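 Values derive from bidirectional curve fitting of reporter mRNA signal relative to DMSO. HepG2 cells bearing transfected cis-regulated MRTUs were exposed for 24 h; transcripts were read by RT-PCR and capillary electrophoresis.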

[12] = ATG_PPRE_CIS: Attagene CIS-FACTORIAL HepG2 Assay for human Peroxisome Proliferator-activated Response Element (PPRE) (AID 2282958); settings: HepG2 PPRE cis-element reporter, Attagene transcription factor profiling; actives raise or lower the signal
Method in brief: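 Read-out: fluorescent reporter mRNA fragments resolved by capillary electrophoresis after RT-PCR. HepG2 cells carried transiently transfected PPRE-driven cis reporter constructs and were dosed for 24 h; gain or loss of signal fitted relative to DMSO.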

[13] = ATG_RORE_CIS: Attagene CIS-FACTORIAL HepG2 Assay for human RAR-related Orphan Receptor Element (RORE) (AID 2282959); settings: HepG2 Attagene cis-factorial RORE reporter, mRNA; actives raise or lower the signal
Method in brief: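 Readout: fluorescent reporter mRNA by RT-PCR plus capillary electrophoresis, 24 h after dosing transfected HepG2 cells. Endogenous transcription factor activity on a cis promoter element is measured. Gain or loss of signal fitted against DMSO.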

[14] = ATG_Sox_CIS: Attagene CIS-FACTORIAL HepG2 Assay for human SRY-box transcription factor (SOX) (AID 2282960); settings: HepG2 Attagene cis-factorial SOX reporter, mRNA; actives raise or lower the signal
Method in brief: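 Read-out: fluorescent RT-PCR products of SOX1-linked reporter transcripts resolved by capillary electrophoresis, fitted bidirectionally against DMSO. Transiently transfected HepG2 cells, 24 h after chemical exposure, endogenous transcription factor activity.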

[15] = target: Transcription factor Sp1 (Homo sapiens) (UniProt P08047); test: ATG_Sp1_CIS: Attagene CIS-FACTORIAL HepG2 Assay for human Specificity Protein 1 (Sp1) (AID 2282961); settings: HepG2 Sp1 cis-reporter transcription, actives raise or lower the signal
Method in brief: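 Read-out: fluorescence of 6-FAM-labeled, HpaI-digested RT-PCR products separated by capillary electrophoresis. HepG2 cells carried transfected cis-element reporter units and were exposed to chemicals for 24 h; gain or loss of signal fitted relative to DMSO.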

[16] = target: Signal transducer and activator of transcription 3 (Homo sapiens) (UniProt P40763); test: ATG_STAT3_CIS: Attagene CIS-FACTORIAL HepG2 Assay for human Signal Transducer and Activator of Transcription 3 (STAT3) (AID 2282963); settings: HepG2, Attagene cis-factorial STAT3 reporter transcription; actives raise or lower the signal
Method in brief: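 Uses human liver HepG2 transiently carrying cis-regulated reporter transcription units. Following 24 h dosing, reporter mRNA induction was detected by RT-PCR and capillary electrophoresis, analysed bidirectionally versus DMSO.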

[17] = ATG_TA_CIS: Attagene CIS-FACTORIAL HepG2 Assay for human TA Basal Promoter (AID 2282964); settings: HepG2 Attagene CIS-factorial TA basal promoter reporter; actives raise or lower the signal
Method in brief: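 Steps: transfect HepG2 with MRTUs; dose 24 h; isolate RNA, DNase-treat, reverse-transcribe; PCR and FAM-label reporter cDNA; digest with HpaI 2h at 37 C; run capillary electrophoresis. Activity fitted both directions against DMSO.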

[18] = ATG_TCF_b_cat_CIS: Attagene CIS-FACTORIAL HepG2 Assay for human T-Cell-Factor with beta-catenin (TCF/b-cat) (AID 2282965); settings: HepG2 TCF/beta-catenin cis-reporter transcription, actives raise or lower the signal
Method in brief: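 Using capillary electrophoresis as the read-out, labelled reporter cDNA fragments from transiently transfected HepG2 were sized and quantified. Exposure lasted 24 hours; activity in either direction was referenced to DMSO.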

[19] = ATG_SREBP_CIS: Attagene CIS-FACTORIAL HepG2 Assay for human Sterol Regulatory Element Binding (SREBP) (AID 2282962); settings: HepG2 Attagene cis-factorial SREBP reporter, mRNA; actives raise or lower the signal
Method in brief: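 Values derive from bidirectional curve fitting with DMSO as baseline. The underlying measurement is reporter mRNA from cis-element-regulated units in transiently transfected HepG2, quantified by RT-PCR and capillary electrophoresis after 24 h exposure.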

[20] = ATG_PXRE_CIS: Attagene CIS-FACTORIAL HepG2 Assay for human Pregnane X Receptor Element (PXRE) (AID 2282957); settings: HepG2 Attagene CIS-FACTORIAL PXRE reporter, mRNA; actives raise or lower the signal
Method in brief: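 Using HepG2 transfected with multiple reporter transcription units, endogenous factor-driven transcription was scored as reporter mRNA after 24 h exposure.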

Measured: AC50

Chain of Hypoxia-inducible factor 1-alpha (Homo sapiens) (Q16665 whole entry, looked up): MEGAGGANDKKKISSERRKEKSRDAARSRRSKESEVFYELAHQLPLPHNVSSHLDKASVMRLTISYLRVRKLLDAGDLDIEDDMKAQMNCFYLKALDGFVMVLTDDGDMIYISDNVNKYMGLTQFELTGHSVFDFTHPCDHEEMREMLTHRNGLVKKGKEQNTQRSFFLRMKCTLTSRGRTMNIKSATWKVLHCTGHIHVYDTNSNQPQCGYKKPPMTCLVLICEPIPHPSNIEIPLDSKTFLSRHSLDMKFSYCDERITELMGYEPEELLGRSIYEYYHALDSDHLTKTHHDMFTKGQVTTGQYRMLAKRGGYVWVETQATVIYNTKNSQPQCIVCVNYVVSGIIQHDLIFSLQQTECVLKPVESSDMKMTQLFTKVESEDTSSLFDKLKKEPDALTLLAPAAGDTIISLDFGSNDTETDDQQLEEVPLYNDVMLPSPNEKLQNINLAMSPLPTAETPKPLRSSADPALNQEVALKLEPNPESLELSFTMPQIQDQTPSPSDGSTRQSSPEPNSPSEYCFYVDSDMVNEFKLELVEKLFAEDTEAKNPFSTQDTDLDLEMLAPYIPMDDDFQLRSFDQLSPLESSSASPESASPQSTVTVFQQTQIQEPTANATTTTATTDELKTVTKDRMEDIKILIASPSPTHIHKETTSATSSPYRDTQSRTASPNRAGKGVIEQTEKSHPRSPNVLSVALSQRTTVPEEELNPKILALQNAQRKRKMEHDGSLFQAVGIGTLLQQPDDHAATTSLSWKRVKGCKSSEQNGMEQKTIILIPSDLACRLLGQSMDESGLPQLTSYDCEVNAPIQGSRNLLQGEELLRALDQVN
Chain of Hepatocyte nuclear factor 6 (Homo sapiens) (Q9UBC0 whole entry, looked up, the tested form may be a part): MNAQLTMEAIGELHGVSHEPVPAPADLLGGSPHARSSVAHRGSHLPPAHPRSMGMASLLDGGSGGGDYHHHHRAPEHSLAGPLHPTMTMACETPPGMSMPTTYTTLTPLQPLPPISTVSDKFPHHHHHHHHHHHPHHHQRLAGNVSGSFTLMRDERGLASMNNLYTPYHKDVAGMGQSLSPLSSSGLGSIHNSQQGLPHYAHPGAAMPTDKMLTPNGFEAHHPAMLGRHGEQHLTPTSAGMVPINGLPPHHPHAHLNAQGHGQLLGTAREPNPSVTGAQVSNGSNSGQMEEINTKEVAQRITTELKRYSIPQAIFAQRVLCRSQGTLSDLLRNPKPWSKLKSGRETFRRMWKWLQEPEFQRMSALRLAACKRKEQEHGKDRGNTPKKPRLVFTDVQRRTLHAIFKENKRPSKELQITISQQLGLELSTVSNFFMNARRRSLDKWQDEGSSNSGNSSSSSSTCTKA
Chain of Paired box protein Pax-6 (Homo sapiens) (P26367 whole entry, looked up): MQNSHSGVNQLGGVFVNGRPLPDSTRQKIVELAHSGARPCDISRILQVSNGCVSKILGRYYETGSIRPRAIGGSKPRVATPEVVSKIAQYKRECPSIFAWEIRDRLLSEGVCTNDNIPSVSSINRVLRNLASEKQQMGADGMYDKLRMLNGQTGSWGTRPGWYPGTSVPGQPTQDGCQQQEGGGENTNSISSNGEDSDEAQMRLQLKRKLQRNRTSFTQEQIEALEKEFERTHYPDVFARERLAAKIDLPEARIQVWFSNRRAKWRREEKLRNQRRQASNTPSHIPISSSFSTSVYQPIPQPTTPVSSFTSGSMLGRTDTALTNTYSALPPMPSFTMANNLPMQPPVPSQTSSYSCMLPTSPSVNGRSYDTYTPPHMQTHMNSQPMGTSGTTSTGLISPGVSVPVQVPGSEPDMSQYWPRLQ
Chain of Heat shock factor protein 1 (Homo sapiens) (Q00613 whole entry, looked up, the tested form may be a part): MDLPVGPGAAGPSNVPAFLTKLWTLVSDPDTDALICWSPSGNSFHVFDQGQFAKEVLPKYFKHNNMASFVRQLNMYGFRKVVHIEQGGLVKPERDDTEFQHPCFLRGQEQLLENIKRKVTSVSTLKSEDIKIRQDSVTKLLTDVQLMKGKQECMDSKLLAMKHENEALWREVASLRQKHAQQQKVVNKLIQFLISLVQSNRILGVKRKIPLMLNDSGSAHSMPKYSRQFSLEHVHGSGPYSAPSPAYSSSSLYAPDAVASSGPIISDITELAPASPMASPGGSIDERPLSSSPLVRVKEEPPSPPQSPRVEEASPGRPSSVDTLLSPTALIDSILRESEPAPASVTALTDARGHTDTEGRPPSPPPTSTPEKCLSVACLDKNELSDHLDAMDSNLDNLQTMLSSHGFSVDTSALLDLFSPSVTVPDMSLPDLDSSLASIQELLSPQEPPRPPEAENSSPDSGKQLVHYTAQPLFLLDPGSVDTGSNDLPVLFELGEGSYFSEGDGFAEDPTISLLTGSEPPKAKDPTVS
Chain of Transcription factor Sp1 (Homo sapiens) (P08047 whole entry, looked up): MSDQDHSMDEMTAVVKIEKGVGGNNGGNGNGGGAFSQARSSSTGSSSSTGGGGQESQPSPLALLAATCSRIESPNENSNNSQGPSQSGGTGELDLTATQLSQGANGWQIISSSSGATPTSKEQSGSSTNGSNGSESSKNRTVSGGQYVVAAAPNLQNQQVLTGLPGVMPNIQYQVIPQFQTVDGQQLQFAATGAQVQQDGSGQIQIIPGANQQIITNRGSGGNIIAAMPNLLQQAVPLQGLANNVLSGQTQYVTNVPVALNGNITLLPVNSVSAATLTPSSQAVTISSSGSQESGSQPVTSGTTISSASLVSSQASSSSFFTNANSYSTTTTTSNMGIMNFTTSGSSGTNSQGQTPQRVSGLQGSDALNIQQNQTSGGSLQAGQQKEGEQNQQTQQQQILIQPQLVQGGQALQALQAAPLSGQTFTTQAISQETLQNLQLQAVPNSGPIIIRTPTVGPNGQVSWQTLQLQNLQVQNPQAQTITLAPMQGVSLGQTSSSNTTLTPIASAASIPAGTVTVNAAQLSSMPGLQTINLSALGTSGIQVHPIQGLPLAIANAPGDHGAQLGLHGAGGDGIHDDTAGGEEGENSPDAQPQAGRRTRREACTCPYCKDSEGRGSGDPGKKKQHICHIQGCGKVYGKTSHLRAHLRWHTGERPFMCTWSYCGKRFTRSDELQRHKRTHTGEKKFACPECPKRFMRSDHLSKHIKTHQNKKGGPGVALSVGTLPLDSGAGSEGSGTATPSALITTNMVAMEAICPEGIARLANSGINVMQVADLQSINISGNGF
Chain of Signal transducer and activator of transcription 3 (Homo sapiens) (P40763 whole entry, looked up): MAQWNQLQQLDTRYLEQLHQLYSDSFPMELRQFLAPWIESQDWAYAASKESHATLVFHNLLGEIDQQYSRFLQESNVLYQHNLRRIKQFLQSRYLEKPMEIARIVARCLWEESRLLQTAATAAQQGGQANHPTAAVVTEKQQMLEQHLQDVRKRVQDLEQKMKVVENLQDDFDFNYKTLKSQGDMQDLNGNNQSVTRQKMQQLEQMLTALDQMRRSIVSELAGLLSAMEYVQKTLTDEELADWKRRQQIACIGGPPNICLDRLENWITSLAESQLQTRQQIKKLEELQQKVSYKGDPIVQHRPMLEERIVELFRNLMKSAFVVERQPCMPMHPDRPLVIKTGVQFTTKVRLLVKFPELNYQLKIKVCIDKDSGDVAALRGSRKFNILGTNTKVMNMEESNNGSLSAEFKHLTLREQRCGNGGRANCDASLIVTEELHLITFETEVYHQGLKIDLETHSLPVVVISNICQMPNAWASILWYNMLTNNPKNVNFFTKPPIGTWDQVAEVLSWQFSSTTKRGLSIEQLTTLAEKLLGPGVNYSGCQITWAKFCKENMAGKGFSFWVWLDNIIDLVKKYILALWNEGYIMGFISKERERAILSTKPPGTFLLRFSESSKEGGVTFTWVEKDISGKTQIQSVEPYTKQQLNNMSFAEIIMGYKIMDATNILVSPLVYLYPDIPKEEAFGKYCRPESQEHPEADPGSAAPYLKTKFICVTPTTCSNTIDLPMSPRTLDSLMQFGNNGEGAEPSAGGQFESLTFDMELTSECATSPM
Chain of Bile acid receptor (Homo sapiens) (Q96RI1 whole entry, looked up): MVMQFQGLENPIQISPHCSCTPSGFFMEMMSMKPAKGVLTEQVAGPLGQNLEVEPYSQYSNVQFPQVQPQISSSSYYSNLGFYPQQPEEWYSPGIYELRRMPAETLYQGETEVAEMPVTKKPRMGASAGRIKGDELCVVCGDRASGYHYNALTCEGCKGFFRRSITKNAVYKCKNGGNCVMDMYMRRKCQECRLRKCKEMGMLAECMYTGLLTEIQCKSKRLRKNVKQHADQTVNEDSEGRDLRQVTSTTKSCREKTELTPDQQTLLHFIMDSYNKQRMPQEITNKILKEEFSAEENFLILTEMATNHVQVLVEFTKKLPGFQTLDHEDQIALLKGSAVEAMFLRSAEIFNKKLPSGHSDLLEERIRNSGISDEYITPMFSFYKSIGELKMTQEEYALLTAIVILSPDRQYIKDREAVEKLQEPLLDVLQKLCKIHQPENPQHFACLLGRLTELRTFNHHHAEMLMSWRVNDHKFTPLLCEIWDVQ

CCOc1ccc(C(C)(C)COCc2cccc(Oc3ccccc3)c2)cc1
not listed: [19] | [20]
inactive: all other assays above

O=S(=O)(c1ccc(O)cc1)c1ccc(O)cc1
not listed: [12] | [13] | [19] | [20]
inactive: all other assays above

CC1(C)CN=C(NN=C(/C=C/c2ccc(C(F)(F)F)cc2)/C=C/c2ccc(C(F)(F)F)cc2)NC1
inactive: [2] | [5] | [6] | [10] | [11] | [13]
active: [1] 6.99 µM | [3] 18.4 µM | [4] 17.4 µM | [7] 17.3 µM | [8] 18 µM | [9] 6.34 µM | [12] 3.92 µM | [14] 15.4 µM | [15] 16.6 µM | [19] 19.7 µM | [16] 20.2 µM | [17] 3.76 µM | [18] 19.4 µM

CNC(=O)Oc1ccc(N(C)C)c(C)c1
active: [20] 38.3 µM
not listed: [6] | [19]
inactive: all other assays above

OCC1CO1 (stereo not given)
not listed: [10] | [19] | [20]
inactive: all other assays above

O=P(Oc1ccccc1)(Oc1ccccc1)Oc1ccccc1
active: [1] 26.6 µM | [3] 33.4 µM | [8] 53.4 µM | [9] 33.4 µM | [11] 33.4 µM | [17] 42 µM
not listed: [13] | [18] | [19] | [20]
inactive: all other assays above

O=NN1CCCC1
not listed: [6]
inactive: all other assays above

O=C(O)C(F)(F)C(F)(F)C(=O)O
not listed: [6] | [18]
inactive: all other assays above

N#Cc1c(-c2ccc(Cl)cc2)[nH]c(C(F)(F)F)c1Br
active: [3] 1 µM | [8] 47.3 µM | [9] 0.956 µM | [10] 0.122 µM | [13] 1 µM
not listed: [12] | [19] | [20]
inactive: all other assays above

Cc1ccc(C(=O)Cl)cc1
not listed: [6] | [19]
inactive: all other assays above

CCOP(=O)(O)C(N)=O
active: [20] 47.9 µM
not listed: [6] | [13] | [19]
inactive: all other assays above

CCOC(=O)c1ccccc1N
active: [20] 39.6 µM
not listed: [6]
inactive: all other assays above

O=[N+]([O-])c1ccc(Cl)c(Cl)c1
not listed: [12] | [20]
inactive: all other assays above
